Screening results as filed in PubChem.
GCN5L2 inh: inhibitors of human GCN5L2 histone acetyltransferase | Q92830 | GCN5L2 HAT assay, ThioGlo1 CoA-SH fluorescence | Potency, µM (titrated, usually from 58.9 µM), inactives show at the top dose activity change, negative = inhibition, actives largely listed as inhibitors | 390,000 compounds, 0.21% hits | AID 504327
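ThioGlo1-coupled HAT assay: 20nM GCN5L2, 70uM acetyl-CoA, 75uM H3(1-25) peptide, pH 7.5. Fluorescence read at 340/540nm at start and after 20 min at room temperature.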
Sfp PPTase inh: blocks B. subtilis Sfp PPTase activity | Potency, µM, without a hit: largest response in the series, negative = inhibition, most hits filed as inhibitors | Q9F4F7 | 310,000 compounds, 3.5% hits | Biochemical Sfp PPTase activity, qHTS;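 note: the enzyme is Sfp with the accession as filed and its product quenches rhodamine fluorescence; 0% = enzyme reaction without inhibitor and -100% = no enzyme wells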
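Step 1, compound plus 15 nM Sfp-PPTase, 15 min, room temperature. Step 2, add rhodamine-CoA (5 uM) and BHQ-2-YbbR (12.5 uM). Step 3, read 525/598 nm fluorescence at 0 and 30 min.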
TrxR1 inh: rat TrxR1 inhibition | O89049 | recombinant rTrxR1, NADPH fluorescence consumption, selenite substrate | Potency, µM (top dose mostly 114 µM), inactives show top-dose activity change, negative = inhibition, hits mostly inhibitors | 390,000 compounds, 1% hits | AID 588453; note: nearly all actives have a fitted effect of over 65% in size
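Rat TrxR1 (90 nM in the dispensed reagent) was pre-reduced with 400 uM NADPH for 5 min at room temperature, then incubated with compound for 15 min. After 400 uM selenite was added, NADPH fluorescence (Ex 340/Em 450 nm) was followed for 8 min.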
TrxR1 substrate: rat thioredoxin reductase 1 substrate activity; O89049; purified TrxR1 substrate turnover, NADPH consumption readout; Potency, µM (series often up to 114 µM), without a hit: top-dose activity change, negative = substrate turnover; 390,000 compounds, 0.01% hits; AID 588456; note: nearly all actives have a fitted effect of over 50% in size
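Rat TrxR1, dispensed at 90 nM, was prereduced with 400 uM NADPH (final) for 5 min at ~22 deg C, then incubated with compound 15 min before 400 uM selenite. A first-read NADPH fluorescence drop versus no-compound background flagged substrates.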
GLS inhibitor: glutaminase GLS (human) inhibition; GLS enzymatic activity, qHTS titration; O94925; 410,000 compounds, 0.21% hits; Potency, µM (titrated, usually from 45.5 µM), without a hit: at the highest dose activity change, negative = inhibition, actives largely listed as inhibitors; AID 624170
Target sequence (O94925 whole entry, looked up): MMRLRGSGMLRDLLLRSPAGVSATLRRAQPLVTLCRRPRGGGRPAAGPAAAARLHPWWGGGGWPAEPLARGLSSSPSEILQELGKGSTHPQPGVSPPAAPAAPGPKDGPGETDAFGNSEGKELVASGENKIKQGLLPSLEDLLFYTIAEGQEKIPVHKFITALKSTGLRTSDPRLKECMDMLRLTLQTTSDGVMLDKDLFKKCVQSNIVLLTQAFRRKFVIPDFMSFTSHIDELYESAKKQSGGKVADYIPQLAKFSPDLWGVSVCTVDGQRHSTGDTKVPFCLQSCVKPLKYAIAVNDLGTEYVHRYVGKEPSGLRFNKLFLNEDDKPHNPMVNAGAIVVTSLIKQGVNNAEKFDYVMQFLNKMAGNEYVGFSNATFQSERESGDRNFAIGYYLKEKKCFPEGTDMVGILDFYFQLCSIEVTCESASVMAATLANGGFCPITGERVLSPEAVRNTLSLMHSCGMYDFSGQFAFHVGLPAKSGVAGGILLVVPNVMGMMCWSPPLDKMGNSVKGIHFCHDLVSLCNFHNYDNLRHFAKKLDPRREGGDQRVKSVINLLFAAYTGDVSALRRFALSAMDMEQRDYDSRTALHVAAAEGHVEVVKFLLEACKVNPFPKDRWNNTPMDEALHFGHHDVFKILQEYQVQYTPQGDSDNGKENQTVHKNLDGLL
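Read-out is an Amplex red fluorescence increase coupled through glutamate oxidase and HRP, measured before and after 30 min room-temperature incubation. hKGA is in 45 mM KH2PO4 (pH 8.2) with 0.02% Tween-20; glutamine added as 1mM solution.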
VDR inhibitor: inhibitors of human vitamin D receptor; Potency, µM, without a hit: max response, negative = inhibition, actives largely listed as inhibitors; VDR-SRC2-3 peptide fluorescence polarization, 2 h; 400,000 compounds, 0.93% hits
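Signal is fluorescence polarization, reporting how far test compounds block the interaction of VDR with the SRC2-3 coregulator peptide after a 2 h room-temperature incubation.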
* marks the source's active call; other numbers are inactive results; i = inactive; ? = inconclusive; nt = no result shown; [ ] = dose if it differs, or a comment. Compounds with a hit are over-represented: about 3.8% of the library has one in this group of screens. Calls come from the whole dose curve; as a rule, active = well fitted curve in the direction sought with a large enough effect; inconclusive = small, poorly fitted or top-dose-only effect, or another doubt; inactive = no such curve, though single readings can be large; an effect the other way counts as inactive or inconclusive. Unless noted, % is set by controls: 0 for no effect and ±100 for the full control effect; potency is the fitted concentration of half-maximal effect.

SMILES | GCN5L2 inh | Sfp PPTase inh | TrxR1 inh | TrxR1 substrate | GLS inhibitor | VDR inhibitor
Cc1nc(CCN2C(=O)c3ccccc3C2=O)cs1 | -4% | 79µM* | 24% | 3%[0.457 µM] | 20% | -17%
Clc1cccc(Cc2c(-c3ccco3)nc3ccc(Br)cn23)c1 | nt | nt | nt | nt | 11µM* | nt
CCCCCCCCCCCCCCSCC(=O)O | 10µM* | 7% | ? | ? | nt | ?
O=C(NC(=S)Nn1cnnc1)c1ccccc1Br | -17% | 25µM* | 5% | 1% | 0% | ?
CCCN(C(=O)COC(=O)c1nc2nccc(C)n2n1)C1CCS(=O)(=O)C1 (stereo not drawn) | nt | nt | 9% | 1% | -1% | ?
O=C(Nc1nc2cc3c(cc2s1)OCCO3)c1cccs1 | -5% | 5% | 11% | 4% | 4% | -5%
CCN1CCN(C(=O)/C=C/c2ccc(C)o2)CC1 | 3% | 40µM* | -33% | -12% | 8% | -9%
CCOc1cc(N2C(=O)CC3CS(=O)(=O)CC32)c(OCC)cc1NC(=O)c1ccccc1 (stereo not drawn) | -4% | -8% | -5% | 10%[57.1 µM] | 22µM* | ?
C[C@]12C=C[C@H](O)CC1=CCC1C2CC[C@@]2(C)C1CCC21OCCO1 (stereo partly drawn) | -4% | nt | 16% | -1% | -13% | 6%
Nc1n[nH]c(=S)n1/N=C1/C(=O)Nc2ccccc21 | 7.1µM* | 11µM* | -18%[57.1 µM] | -18% | -25% | ?
COc1ccc(S(=O)(=O)Nc2ccncc2)c(C)c1C | 4% | 89µM* | 19%[57.1 µM] | -3%[57.1 µM] | -10% | -4%
O=C(CN1C(=O)/C(=C/c2ccco2)SC1=S)Nc1ccc(C(=O)O)c(O)c1 | ? | 50µM* | 7% | -7% | 22µM* | 9%
Cc1csc2c(=O)sc(NC(=O)c3ccco3)nc12 | -2% | 56µM* | 12% | 5% | 0% | -23%
COc1cc(/C=C2\SC(c3ccc(C)cc3)=NC2=O)cc(OC)c1O | -9% | 11µM* | 5%[57.1 µM] | 6%[57.1 µM] | -2% | ?
CC(=O)Nc1ccc(S(=O)(=O)N(C)CC(=O)OCC(=O)N(C)C2CCS(=O)(=O)C2)cc1 (stereo not drawn) | -1% | nt | 37% | 10% | -7% | ?
CN(C)Cc1c(O)c(Cl)cc2c3c(c(=O)oc12)CCCC3 | ? | 6% | ? | i | 1% | -10%
CC(C)c1nn2c(=O)cc(COC(=O)COc3ccccc3F)nc2s1 | 1% | nt | 25%[57.1 µM] | 7%[57.1 µM] | 1% | 17%
CCOC(=O)C1=C(C)C(c2ccc(OC)cc2)NC(=S)N1 (stereo not drawn) | 4% | 8% | -13% | -9% | ? | 28µM*
O=C(/C=C/c1cccc(Cl)c1)c1ccc([N+](=O)[O-])o1 | ? | nt | 1.6µM* | -2% | 22% | ?
CCOC(=O)CN1NC2(CCCCCCC2)NC1=S | -11% | 40µM* | -6%[57.1 µM] | 2%[57.1 µM] | ? | -8%
CSc1nc(=S)cc(C)[nH]1 | ? | 35µM* | -13% | -6% | -25% | 50µM*
O=C(/C=C\c1ccccc1)c1ccccc1O | nt | 14% | nt | nt | nt | nt
Cc1ccc(S(=O)(=O)Nc2nc(C)c(NC(=O)OCCCl)s2)cc1 | -10% | 50µM* | -30% | -5% | -16% | 89µM*
Cc1ccc(S(=O)(=O)CCC(=O)OCC(=O)NCCc2ccc(F)cc2)cc1 | 4% | nt | 12% | 0% | -2% | -1%
O=c1[nH]c2ccc(NC(=S)Nc3ccccc3Cl)cc2[nH]1 | -1% | 50µM* | -18%[57.1 µM] | 9%[57.1 µM] | 28% | -6%
SMILES | GCN5L2 inh | Sfp PPTase inh | TrxR1 inh | TrxR1 substrate | GLS inhibitor | VDR inhibitor
Cc1cc(C)cc(-n2nnn(C3C/C(=N/NC(N)=S)C4OCC3O4)c2=S)c1 (stereo not drawn) | -19% | 56µM* | -17% | 1% | 10% | 4%
O=C1NC(=O)C2(CCCc3ccccc32)N1 (stereo not drawn) | -3% | 15% | 31% | -1% | -1% | -15%
Oc1ccc2c(c1-c1c(O)c(Br)cc3c1CCCC3)CCCC2 | nt | ? | nt | nt | nt | 12%
O=C(C[C@H]1C/C=C\C[C@H](Cc2ccc(F)cc2)C(=O)OCCNC1=O)NCCO | 7% | nt | 11%[57.1 µM] | 10%[57.1 µM] | 9% | -12%
C=CC(=O)N1C/C(=C/c2ccc(F)cc2)C(=O)/C(=C\c2ccc(F)cc2)C1 | nt | nt | 25µM* | -8% | 10µM* | 10µM*
N#Cc1c(N(CC(=O)O)CC(=O)O)sc(C(=O)O)c1CC(=O)O | -4% | 26% | nt | nt | -10% | 3%
Cc1ccc(OCC(=O)Nc2ccc3c(c2)nc(CCN2CCN(C)CC2)n3C)cc1 | -3% | 14% | 10% | 5% | -1% | -2%
Cn1cc(CN2CCC(C(=O)NC(c3ccc(F)cc3)c3ccc4ccccc4n3)CC2)c2ccccc21 (stereo not drawn) | nt | nt | nt | nt | -2% | nt
CC(/C=C/c1ccco1)=N\NC(=O)c1cccc(Cl)c1 | 1% | ? | ? | -18% | 12% | -10%
CCCCc1ccc(-n2nc3cc(C)c(NC(=O)Cc4ccccc4)cc3n2)cc1 | 14% | nt | -5% | -7% | -24% | -3%
O=C(CCN1CCC(c2ccc(Cl)s2)=N1)c1ccc(Cl)s1 | -3% | 17% | 2.8µM* | 2% | -2% | 2%
Cc1ccccc1NC(=O)Cn1c(CCC(=O)O)ccc1-c1cccs1 | -8% | -21% | -3%[57.1 µM] | 5%[57.1 µM] | ? | -2%
Cc1ccc(S(=O)(=O)N2CCOCC2)cc1NC(=O)CN(C)C1CCS(=O)(=O)C1 (stereo not drawn) | 22% | 14% | 28% | 7% | 1% | -6%
Cc1sc(NC(=O)Nc2ccccc2)c(C(N)=O)c1C | -4% | 20µM* | -6%[57.1 µM] | 3% | -18% | 89µM*
Cc1cc2nc3c(=O)[nH]c(=S)[nH]c3nc2cc1NC(=O)C(F)(F)F | 4% | 79µM* | ? | -19% | 0% | 5%
Cn1ncc2c(=S)nc(Cl)[nH]c21 | nt | nt | 7.1µM* | -14% | 0% | ?
